Experimental data taken from the supplement of paper PMC6555819.

How the values were obtained:
Test in all cases: PBM binding z-score (relative to random genomic background probes); higher = stronger binding; sequences stand for … in GC…GCGATTGACAGCGTAGAATGAAGG
[1] = test system: FXR:RXRa (NR concentration 270 nM, RXRa partner concentration 90 nM)
Summary of the method: (§1)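 Antibodies against each partner of ligand-free nuclear receptor dimers (one per run) detected binding on custom Agilent 4×180K protein-binding microarrays after 1 h incubation. The double-stranded probes had 34-nt variable regions carrying direct-repeat seeds, single-nucleotide variants, half-site ablations and random human genomic background sequences. Binding z-scores, from regression-normalized fluorescence, use the random background probes as reference.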

[2] = test system: LXRa:RXRa (NR concentration 270 nM, RXRa partner concentration 90 nM)
Summary of the method: as §1

[3] = test system: LXRa homodimer (NR concentration 270 nM)
Summary of the method: as §1

[4] = test system: LXRb:RXRa (NR concentration 270 nM, RXRa partner concentration 90 nM)
Summary of the method: as §1

[5] = test system: LXRb homodimer (NR concentration 270 nM)
Summary of the method: as §1

[6] = test system: PPARa:RXRa (NR concentration 270 nM, RXRa partner concentration 90 nM)
Summary of the method: as §1

[7] = test system: PPARg:RXRa (NR concentration 180 nM, RXRa partner concentration 90 nM)
Summary of the method: as §1

[8] = test system: PPARg:RXRa 270nM:90nM, anti-RXR (NR concentration 270 nM, RXRa partner concentration 90 nM)
Summary of the method: as §1

[9] = test system: PPARg:RXRa 30nM:10nM, anti-RXR (NR concentration 30 nM, RXRa partner concentration 10 nM)
Summary of the method: as §1

[10] = test system: PPARg:RXRa 90nM:30nM, anti-RXR (NR concentration 90 nM, RXRa partner concentration 30 nM)
Summary of the method: as §1

| Sequence | PBM binding z-score [1] | PBM binding z-score [2] | PBM binding z-score [3] | PBM binding z-score [4] | PBM binding z-score [5] | PBM binding z-score [6] | PBM binding z-score [7] | PBM binding z-score [8] | PBM binding z-score [9] | PBM binding z-score [10] |
| --- | --- | --- | --- | --- | --- | --- | --- | --- | --- | --- |
| CGTCAAAGTTCAAGCTAACGTAACAGAAAGCAGC | 7.1 | 6.1 | 3.7 | 3.81 | 1.32 | 4.93 | 4.58 | 5.18 | 2.29 | 4.32 |
| TAGCCTAGGTCAGATCGGGCCAGTCTACGCTATA | 1.89 | 1.15 | -0.542 | 0.223 | -0.401 | 1.82 | 0.647 | 0.822 | -0.388 | 0.205 |
| TAGCCTAGGTCATGCGGGCCAGCATAGTGTCGGC | 3.77 | 3 | 0.115 | 1.37 | -0.19 | 3.4 | 2.11 | 2.55 | 0.274 | 1.49 |
| TCTTGTAGATCAAAGGTTAAGACAGCCGAAGCCT | 1.72 | 2.27 | 0.473 | 2.31 | -0.101 | 4.74 | 8.11 | 8.23 | 7.63 | 8.39 |
| ATCGAATGGTCGTGAGGTGAGTATACAGAAAGGC | 0.132 | -0.131 | -0.134 | -0.373 | -0.124 | -0.301 | 0.654 | -0.486 | -0.0496 | -0.425 |
| CGTGCAAGGTCAGAGAGGTCAGTGAATGCCGAGT | 6.42 | 5.22 | 3.35 | 4.61 | 0.199 | 5.16 | 3.9 | 4.62 | 1.19 | 3.09 |
| CCGACGGGGGCAGAAAGGTTACCATACCATCCGG | 2.77 | 2.96 | 0.333 | 4.22 | 3.55 | 3.93 | 1.68 | 3.06 | 0.967 | 2.16 |
| CCTGCTAGGTCTATGGTCAGCTAAAGCAGCTCGC | -0.302 | -0.394 | -0.393 | -0.493 | -0.41 | -0.509 | -0.485 | 0.268 | -1.04 | -0.432 |
| CGAACTAGGTCACCAGGACAGTGAAGAGGTTGGA | 3.86 | 2.39 | -0.071 | 1.65 | -0.543 | 5.04 | 8.82 | 7 | 4.54 | 6.65 |
| CGAACTAGGTCACTAGGACAGTGAAGAGGTTGGA | 2.63 | 1.57 | -0.199 | 0.869 | -0.496 | 4.78 | 8.29 | 6.68 | 3.9 | 6.28 |
| TCTCGGAGGACACGAAAGGTCAGAACTCGACATC | 2.77 | 3.63 | 3.3 | 3.19 | 0.189 | 3.29 | 1.1 | 2.1 | 2.51 | 2.07 |
| TAGCCTAGGTCATAGGGCCAGTATAGTACGCATC | 4.13 | 3.13 | 0.208 | 2.09 | -0.248 | 3.7 | 3.32 | 3.46 | 1.43 | 2.75 |
| CGTCCAAGGTCAGAGAGGTCAGTGACTGCCGAGT | 6.33 | 5.11 | 3.23 | 4.11 | 0.108 | 4.74 | – | 4.2 | 1 | 2.64 |
| ATATCTAGGTAAAAGTTCAGTGAATCCCGAGGAT | 0.694 | 1.43 | 1.24 | 1.15 | 0.657 | 5.76 | – | 9.29 | 9.08 | 10.4 |
| ATACGTAGGTTATCGGGTCATTCAGTTTGCGCAT | 3.01 | 3.2 | 1.41 | 2.88 | 1.18 | 3.58 | – | 3.39 | 0.883 | 2.46 |
| CAAACTAGGTCAAGAGGTCAAAGGCCGCTTCCCG | 7.41 | 6.17 | 5.69 | 5.21 | 1.49 | 6.45 | – | 8.47 | 7.55 | 9.13 |
| CAAAGTAGGTCACGAAAGGTCAAAGTCGAATGAC | 7.64 | 8.17 | 8.05 | 7.39 | 2.7 | 6.63 | – | 8.58 | 7.11 | 8.91 |
| CGCACTAGGTCATTGACAGGACAGTGAATAGTAA | 4.64 | 3.31 | 0.73 | 2.31 | 0.424 | 4.38 | – | 5.96 | 3.36 | 5.26 |
| CCAGACAGGTGAAAGGTAACTCCGTCTGGTACGC | 0.568 | 0.648 | -0.506 | 0.857 | -0.698 | 3.32 | – | 5.65 | 3.94 | 5.52 |
| CATACACGGTCAGCTAGGCCAGAGTAGGGACGGC | 0.00236 | 0.294 | -0.0294 | -0.523 | 0.421 | -0.409 | – | -0.257 | -0.34 | -0.382 |
| ACTTACGGGTCAACGAAGTTATAGCACGCGTATA | 6.23 | 4.01 | 0.164 | 3.62 | 0.73 | 5.47 | – | 4.81 | 1.85 | 3.63 |
| CCTAGTTGGTCAGGAGGTCCCACACCGGATATGA | 0.0406 | -0.213 | 0.429 | -0.248 | 0.251 | -0.0736 | – | 0.194 | -0.0977 | -0.144 |
| ATCTCTAGGTCAAAGTTCAGTGAATCCCGAGGAT | 5.79 | 6.34 | 6.95 | 4.67 | 3.69 | 6.3 | – | 9.63 | 10.4 | 10.7 |
